Measured values reported in PubChem BioAssay AID1851 (National Center for Advancing Translational Sciences (NCATS), 2009).
“And” between values parts separate entries of the source, which are not always exact repeats. Identical values can stand only once. Screen size: about 16,000 compounds; about 4,000 (25%) were called active. Not shown: some 26% with an inconclusive outcome. Calls follow the shape of the dose curve; as a rule, active = well fitted curve in the direction sought with a large enough effect; inconclusive = small, poorly fitted or top-dose-only effect, or effect the other way; inactive = no such curve, though single readings can be large or run the other way. Only a sample is shown. Where a structure was tested more than once in an assay, its records may differ in their call.

Biological target: Cytochrome P450 2C9 (Homo sapiens) (UniProt P11712)
Assay: Cytochrome panel assay with activity outcomes
Conditions: recombinant CYP, pro-luciferin dealkylation, luminescence, p450-cyp2c9; series mostly up to 57.1 µM; activity, negative = inhibition: at the top concentration
% is scaled to controls: 0 for no effect and ±100 for the full control effect.

Cytochrome P450 2C9 (Homo sapiens), sequence (P11712 whole entry, looked up): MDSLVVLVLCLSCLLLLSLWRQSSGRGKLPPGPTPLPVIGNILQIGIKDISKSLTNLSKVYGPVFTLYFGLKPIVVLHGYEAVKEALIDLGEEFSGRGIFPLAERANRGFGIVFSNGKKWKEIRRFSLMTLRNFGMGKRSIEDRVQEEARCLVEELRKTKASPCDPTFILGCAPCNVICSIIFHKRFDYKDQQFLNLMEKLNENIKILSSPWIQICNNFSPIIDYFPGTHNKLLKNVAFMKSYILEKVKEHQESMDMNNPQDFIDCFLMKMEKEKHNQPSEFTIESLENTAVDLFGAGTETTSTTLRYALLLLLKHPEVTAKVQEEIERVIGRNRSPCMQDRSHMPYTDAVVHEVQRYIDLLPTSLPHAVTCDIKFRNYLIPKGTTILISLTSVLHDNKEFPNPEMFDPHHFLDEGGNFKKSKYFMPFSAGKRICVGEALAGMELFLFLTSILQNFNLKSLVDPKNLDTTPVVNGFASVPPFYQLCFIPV

Compound	activity, negative = inhibition	AC50
N[C@@H](CCCCP(=O)(O)O)C(=O)O	5.13% (inactive)	
c1ccc(CCN2CCCCCC2)nc1	-1.38% [at 11.4 µM] (inactive)	
c1ccc(C[C@@H](c2ccccc2)N2CCCCC2)cc1	-0.583% (inactive)	
CC1(C)N=C(N)N=C(N)N1c1cccc(C(=O)Nc2ccc(S(=O)(=O)F)cc2)c1	14.9% [at 11.4 µM] (inactive)	
C[C@@]12CC[C@@H]3c4ccc(O)cc4C[C@H](CCCCCCCCCS(=O)CCCC(F)(F)C(F)(F)F)[C@H]3[C@@H]1CC[C@@H]2O (stereo partly specified)	-9.41% (inactive)	
O=C(O)c1cc(N=Nc2ccc([As](=O)(O)O)cc2)ccc1O	11.3% [at 11.4 µM] (inactive)	
Clc1ccc(C2=CCC[C@H]3CC[C@@H]2N3)cn1	24.7% (inactive)	
C[C@]12CC[C@H]3c4ccc(O)cc4CC[C@@H]3[C@H]1CC[C@@H]2OC(=O)CCc1ccccc1	-8.07% [at 11.4 µM] (inactive)	
CCS(=O)(=O)Nc1cccc(C(=C2CCCCC2)c2cnc[nH]2)c1		631 nM (active)
O=C(O)C1=CCCN(CCOC(c2ccc(C(F)(F)F)cc2)c2ccc(C(F)(F)F)cc2)C1		2510 nM (active)
C=C1CC[C@H](O)C/C1=C/C=C1\CCC[C@]2(C)[C@H]1CC[C@H]2[C@@H](C)CCCC(C)C	1.21% [at 25.6 µM] (inactive)	
CN1CC[C@@]2(CCCN(C(=O)Oc3ccccc3)C2)C1	-0.577% (inactive)	
COc1ccccc1N1CCNCC1	inactive	
NC(N)=NC(=O)c1nc(Cl)c(N)nc1N	12.1% (inactive)	
CO[C@H]1[C@H](O)[C@H](O[C@@H]2[C@H](Oc3cccc4c(O)c5c(=O)oc6ccc(C)c7c(=O)oc(c34)c5c67)O[C@@H](C)[C@H](O)[C@H]2O)O[C@@H](C)[C@@H]1O	-7.14% [at 11.4 µM] (inactive)	
COc1ccc(NC(=O)NC2CC3CCCC(C2)N3Cc2ccccc2)cc1 (stereo unspecified)	-30.1% (inactive)	
C[C@@]12CC(=O)[C@H]3[C@@H](CCC4=CC(=O)CC[C@]43C)[C@H]1CCC2=O	13% [at 25.6 µM] (inactive)	
C(#CCN1CCCC1)CN1CCCC1	7.11% [at 25.6 µM] (inactive)	
COC(=O)Nc1nc2ccc(C(=O)c3cccs3)cc2[nH]1	29.3% (inactive)	
C[C@@H](O)CN(CCN(C[C@@H](C)O)C[C@@H](C)O)C[C@@H](C)O.O=[N+]([O-])O.[Cu]		794 nM (active)
Cc1cc(OCC(=O)OC(C)C)c2c3c(c(=O)oc2c1)CCCC3		2000 nM (active)
NCCCN1CCN(c2ccccc2)CC1	3.16% [at 11.4 µM] (inactive)	
CCCN(CCC)[C@@H]1CCc2c(OC)cccc2[C@@H]1C	-6.07% (inactive)	

Compound	activity, negative = inhibition	AC50
C[C@@]12CC[C@H]3[C@H](CC=C4C[C@@H](O)CC[C@@]43C)[C@@H]1CC[C@@H]2N(CCO)CCO	7.98% [at 11.4 µM] (inactive)	
C[C@@]12CC[C@H](O)C[C@@H]1CC[C@H]1[C@@H]2C[C@@H](O)[C@]2(C)[C@@H](C3=CC(=O)OC3)CC[C@]12O	4.33% [at 25.6 µM] (inactive)	
CC(C)CNCCc1ccccn1	-0.994% [at 11.4 µM] (inactive)	
Cc1cc(OCc2ccc([N+](=O)[O-])cc2)c2c3c(c(=O)oc2c1)CCCC3		141 nM (active)
c1ccc(N2CCC3(CCNCC3)CC2)cc1	-10.6% (inactive)	
S=C=Nc1cccc(C2(N3CCCCC3)CCCCC2)c1	-2.74% (inactive)	
CN1C(=O)c2ccccc2Sc2ccc(C(=O)N3CCC4(CC3)OCCO4)cc21		8910 nM (active)
CN(C)Cc1c[nH]c2ccccc12	8.53% [at 25.6 µM] (inactive)	
C[As+](C)(c1ccc(Br)c([N+](=O)[O-])c1)c1ccc(Br)c([N+](=O)[O-])c1.O=[N+]([O-])O	1.81% [at 11.4 µM] (inactive)	
C[C@]1(C(=O)O)[C@@H]2CC[C@@H](O2)[C@@]1(C)C(=O)O	25.2% (inactive)	
COCOc1ccc(Br)cc1C(=O)/C=C\c1ccc2c(c1)OCO2		2000 nM (active)
CC(=O)[C@@H]1CC[C@H]2[C@H]3CC[C@H]4C[C@@H](O)CC[C@]4(C)[C@@H]3CC[C@]12C		2000 nM (active)
CN1CCC2(CC1)CCN(C(=O)Oc1ccccc1)CC2	inactive	
CCc1ccccc1NC(=O)NC1CC2CCC(C1)N2Cc1cccs1 (stereo unspecified)	12.3% (inactive)	
CCOP(=O)(OCC)C(NC(C)=O)C(Cl)(Cl)Cl (stereo unspecified)	-14% (inactive)	
c1cnc(N2CCC3(CCNCC3)CC2)nc1	-14.4% (inactive)	
CNC(C)(C)Cc1ccccc1	15.3% [at 25.6 µM] (inactive)	
Cc1cc(C(C)(C)C)cc(C)c1CC1=NCCN1	-5.49% (inactive)	
COC(=O)NC/C=C\c1nc(CC/C=C\C(=O)O[C@H]2C[C@H]3CC(=O)O[C@@H](/C=C\CC(C)C)C[C@@H]4CC[C@H](C)[C@H](C[C@@H](OC)C[C@H](C2)O3)O4)co1	-4% [at 11.4 µM] (inactive)	
CN(C)CCN(C)CCc1ccc(Cl)c(Cl)c1	-24.5% (inactive)	
C[C@@H]1[C@@H]2Cc3ccc(O)cc3[C@@]1(C)CCN2CC1CC1	-8.03% (inactive)	
c1ccc(N2CCCC3(CCNCC3)C2)cc1	-19.3% (inactive)	
C[C@@H](Cc1ccc(OCC(=O)O)cc1)NC[C@H](O)c1cccc(Cl)c1		inactive and 6.31 µM (active)
